These results are taken from paper PMC11006913.

Where a chain is given by its changes, count along the chain named.

Holding throughout (experiment): PBM; 200 nM protein, PBS
What all share (settings): dsDNA, one strand shown

Experiment [1] has as its target ALX3 (Homo sapiens, UniProt O95076 139-225, N203Q).
In experiment [2] the target is ALX3 (Homo sapiens, UniProt O95076 139-225).
Experiment [3] addresses VAX1 (Homo sapiens, UniProt Q5SQQ9 86-172).
The target of experiment [4] is ALX3 (Homo sapiens, UniProt O95076 139-225, L168Q).
The target in experiment [5] is ALX3 (Homo sapiens, UniProt O95076 139-225, L168V).
Experiment [6] addresses VAX1 (Homo sapiens, UniProt Q5SQQ9 86-172, T142I).
Experiment [7] addresses ALX3 (Homo sapiens, UniProt O95076 139-225, N203S).
In experiment [8] the target is VAX1 (Homo sapiens, UniProt Q5SQQ9 86-172, K157R).
Experiment [9] deals with HOXD13 (Homo sapiens, UniProt P35453 263-343, T313R).
Experiment [10] concerns the target HOXD13 (Homo sapiens, UniProt P35453 263-343).
The target in experiment [11] is HOXD13 (Homo sapiens, UniProt P35453 263-343, T313A).
The target of experiment [12] is T1, NKX2-6 (Homo sapiens, UniProt A6NCS4 118-204).
T1 sequence: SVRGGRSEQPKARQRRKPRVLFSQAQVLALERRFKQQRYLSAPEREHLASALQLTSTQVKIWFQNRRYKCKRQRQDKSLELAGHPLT

Experiment [13] deals with T2, NKX2-6 (Homo sapiens, UniProt A6NCS4 118-204, F151L).
T2 sequence: T1 sequence with F34L

For another experiment, the target named is HOXC9 (Homo sapiens, UniProt P31274 178-260, R222W).
HOXC9, sequence (P31274 178-260 R222W): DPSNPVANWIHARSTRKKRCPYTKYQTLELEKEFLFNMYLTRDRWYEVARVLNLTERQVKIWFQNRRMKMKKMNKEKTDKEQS

ALX3 (Homo sapiens, UniProt O95076 139-225, L168Q), sequence (O95076 139-225 L168Q): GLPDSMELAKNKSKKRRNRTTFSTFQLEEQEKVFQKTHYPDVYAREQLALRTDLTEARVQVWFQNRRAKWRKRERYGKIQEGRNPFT
ALX3 (Homo sapiens, UniProt O95076 139-225), sequence (O95076 139-225): as the sequence (O95076 139-225 L168Q) above, with Q30L counted along it
HOXD13 (Homo sapiens, UniProt P35453 263-343, T313R), sequence (P35453 263-343 T313R): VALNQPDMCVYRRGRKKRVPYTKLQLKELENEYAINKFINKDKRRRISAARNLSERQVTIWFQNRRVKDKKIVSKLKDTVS
ALX3 (Homo sapiens, UniProt O95076 139-225, N203S), sequence (O95076 139-225 N203S): as the sequence (O95076 139-225 L168Q) above, with Q30L, N65S counted along it
ALX3 (Homo sapiens, UniProt O95076 139-225, N203Q), sequence (O95076 139-225 N203Q): as the sequence (O95076 139-225 L168Q) above, with Q30L, N65Q counted along it
ALX3 (Homo sapiens, UniProt O95076 139-225, L168V), sequence (O95076 139-225 L168V): as the sequence (O95076 139-225 L168Q) above, with Q30V counted along it
VAX1 (Homo sapiens, UniProt Q5SQQ9 86-172, K157R), sequence (Q5SQQ9 86-172 K157R): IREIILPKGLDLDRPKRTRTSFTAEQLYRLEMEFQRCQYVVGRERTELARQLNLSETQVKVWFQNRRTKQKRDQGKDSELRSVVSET
VAX1 (Homo sapiens, UniProt Q5SQQ9 86-172), sequence (Q5SQQ9 86-172): as the sequence (Q5SQQ9 86-172 K157R) above, with R72K counted along it
VAX1 (Homo sapiens, UniProt Q5SQQ9 86-172, T142I), sequence (Q5SQQ9 86-172 T142I): as the sequence (Q5SQQ9 86-172 K157R) above, with T57I, R72K counted along it
HOXD13 (Homo sapiens, UniProt P35453 263-343), sequence (P35453 263-343): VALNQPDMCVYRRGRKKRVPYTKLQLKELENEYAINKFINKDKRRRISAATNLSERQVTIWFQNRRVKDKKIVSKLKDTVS
HOXD13 (Homo sapiens, UniProt P35453 263-343, T313A), sequence (P35453 263-343 T313A): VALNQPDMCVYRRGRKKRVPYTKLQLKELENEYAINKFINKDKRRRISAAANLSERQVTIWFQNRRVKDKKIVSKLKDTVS

Take GCTCTGCC: the binding signal in the experiment with ALX3 [1] was 7.7 upbm affinity estimate (log intensity, higher = more binding, comparable within an allelic series); with ALX3 [2], 7.55 upbm affinity estimate (log intensity, higher = more binding, comparable within an allelic series); with VAX1 [3], 7.01 upbm affinity estimate (log intensity, higher = more binding, comparable within an allelic series); with ALX3 [4] it was 7.72 upbm affinity estimate (log intensity, higher = more binding, comparable within an allelic series); in the experiment with ALX3 [5], 7.75 upbm affinity estimate (log intensity, higher = more binding, comparable within an allelic series); with VAX1 [6] it was 7.19 upbm affinity estimate (log intensity, higher = more binding, comparable within an allelic series). The binding signal in the experiment with ALX3 [7] is 7.71 upbm affinity estimate (log intensity, higher = more binding, comparable within an allelic series); with VAX1 [8] it was 7.08 upbm affinity estimate (log intensity, higher = more binding, comparable within an allelic series).

Regarding AGGCACGC, the binding signal with ALX3 [1] is 7.63 upbm affinity estimate (log intensity, higher = more binding, comparable within an allelic series); with ALX3 [2], 7.78 upbm affinity estimate (log intensity, higher = more binding, comparable within an allelic series); in the experiment with ALX3 [4] it was 7.71 upbm affinity estimate (log intensity, higher = more binding, comparable within an allelic series); with ALX3 [5], 7.61 upbm affinity estimate (log intensity, higher = more binding, comparable within an allelic series); with ALX3 [7], 7.64 upbm affinity estimate (log intensity, higher = more binding, comparable within an allelic series).

For the sequence CCTGGCCC, the binding signal with ALX3 [1] is 7.75 upbm affinity estimate (log intensity, higher = more binding, comparable within an allelic series); in the experiment with ALX3 [2] it was 7.59 upbm affinity estimate (log intensity, higher = more binding, comparable within an allelic series); with ALX3 [4], 7.65 upbm affinity estimate (log intensity, higher = more binding, comparable within an allelic series); in the experiment with ALX3 [5], 7.67 upbm affinity estimate (log intensity, higher = more binding, comparable within an allelic series); in the experiment with ALX3 [7], 7.74 upbm affinity estimate (log intensity, higher = more binding, comparable within an allelic series).

With GACATAAC, the binding signal is 8.29 upbm affinity estimate (log intensity, higher = more binding, comparable within an allelic series) with ALX3 [1] and 9.44 upbm affinity estimate (log intensity, higher = more binding, comparable within an allelic series) in the experiment with ALX3 [2].

Turning to CAGTCGCA, the binding signal is 7.8 upbm affinity estimate (log intensity, higher = more binding, comparable within an allelic series) in the experiment with ALX3 [1]; 7.85 upbm affinity estimate (log intensity, higher = more binding, comparable within an allelic series) in the experiment with ALX3 [2]; 7.89 upbm affinity estimate (log intensity, higher = more binding, comparable within an allelic series) with ALX3 [4]; 7.88 upbm affinity estimate (log intensity, higher = more binding, comparable within an allelic series) with ALX3 [5]; 7.8 upbm affinity estimate (log intensity, higher = more binding, comparable within an allelic series) with ALX3 [7].

With CCACAGGG, the binding signal with ALX3 [1] was 7.75 upbm affinity estimate (log intensity, higher = more binding, comparable within an allelic series); with HOXD13 [9] it was 9.71 upbm affinity estimate (log intensity, higher = more binding, comparable within an allelic series); with HOXD13 [10], 9.49 upbm affinity estimate (log intensity, higher = more binding, comparable within an allelic series); in the experiment with ALX3 [2], 7.62 upbm affinity estimate (log intensity, higher = more binding, comparable within an allelic series); in the experiment with ALX3 [4], 7.81 upbm affinity estimate (log intensity, higher = more binding, comparable within an allelic series); with HOXD13 [11] it was 9.58 upbm affinity estimate (log intensity, higher = more binding, comparable within an allelic series). The binding signal was 7.81 upbm affinity estimate (log intensity, higher = more binding, comparable within an allelic series) with ALX3 [5] and 7.73 upbm affinity estimate (log intensity, higher = more binding, comparable within an allelic series) with ALX3 [7].

Regarding CTTAATTC, the binding signal in the experiment with ALX3 [1] was 8.32 upbm affinity estimate (log intensity, higher = more binding, comparable within an allelic series); in the experiment with ALX3 [2], 11.7 upbm affinity estimate (log intensity, higher = more binding, comparable within an allelic series); with ALX3 [4], 9.59 upbm affinity estimate (log intensity, higher = more binding, comparable within an allelic series); with ALX3 [5] it was 9.14 upbm affinity estimate (log intensity, higher = more binding, comparable within an allelic series); in the experiment with ALX3 [7], 8.4 upbm affinity estimate (log intensity, higher = more binding, comparable within an allelic series).

As for AGGGGGGC, the binding signal is 7.49 upbm affinity estimate (log intensity, higher = more binding, comparable within an allelic series) with ALX3 [1]; 7.66 upbm affinity estimate (log intensity, higher = more binding, comparable within an allelic series) in the experiment with ALX3 [2]; 7.62 upbm affinity estimate (log intensity, higher = more binding, comparable within an allelic series) with ALX3 [4]; 7.47 upbm affinity estimate (log intensity, higher = more binding, comparable within an allelic series) with ALX3 [5]; 7.44 upbm affinity estimate (log intensity, higher = more binding, comparable within an allelic series) with ALX3 [7].

As for AATTGTCC, the binding signal with ALX3 [1] was 8.15 upbm affinity estimate (log intensity, higher = more binding, comparable within an allelic series); with NKX2-6 [12], 11.4 upbm affinity estimate (log intensity, higher = more binding, comparable within an allelic series); with ALX3 [2] it was 10.1 upbm affinity estimate (log intensity, higher = more binding, comparable within an allelic series); with NKX2-6 [13] it was 9.84 upbm affinity estimate (log intensity, higher = more binding, comparable within an allelic series); with ALX3 [7], 8.23 upbm affinity estimate (log intensity, higher = more binding, comparable within an allelic series).

On to CATATTAC, for which the binding signal with ALX3 [1] is 8.38 upbm affinity estimate (log intensity, higher = more binding, comparable within an allelic series); in the experiment with ALX3 [2], 10.5 upbm affinity estimate (log intensity, higher = more binding, comparable within an allelic series); with VAX1 [3], 10.8 upbm affinity estimate (log intensity, higher = more binding, comparable within an allelic series); with VAX1 [6], 10.4 upbm affinity estimate (log intensity, higher = more binding, comparable within an allelic series); with VAX1 [8] it was 10.5 upbm affinity estimate (log intensity, higher = more binding, comparable within an allelic series).

Consider CAGCACCC, for which the binding signal in the experiment with ALX3 [1] is 7.8 upbm affinity estimate (log intensity, higher = more binding, comparable within an allelic series); with ALX3 [2], 7.73 upbm affinity estimate (log intensity, higher = more binding, comparable within an allelic series); in the experiment with ALX3 [4] it was 7.75 upbm affinity estimate (log intensity, higher = more binding, comparable within an allelic series); with ALX3 [5], 7.68 upbm affinity estimate (log intensity, higher = more binding, comparable within an allelic series); with ALX3 [7], 7.8 upbm affinity estimate (log intensity, higher = more binding, comparable within an allelic series).

Turning to TTATAGAA, the binding signal in the experiment with ALX3 [1] was 8.31 upbm affinity estimate (log intensity, higher = more binding, comparable within an allelic series); in the experiment with ALX3 [2], 9.6 upbm affinity estimate (log intensity, higher = more binding, comparable within an allelic series); with ALX3 [7] it was 8.38 upbm affinity estimate (log intensity, higher = more binding, comparable within an allelic series).

ATTTGACC: the binding signal was 8.13 upbm affinity estimate (log intensity, higher = more binding, comparable within an allelic series) with ALX3 [1]; 9.49 upbm affinity estimate (log intensity, higher = more binding, comparable within an allelic series) with ALX3 [2]; 8.24 upbm affinity estimate (log intensity, higher = more binding, comparable within an allelic series) in the experiment with ALX3 [7].

As to CTTTTATA, the binding signal with HOXD13 [9] was 10.7 upbm affinity estimate (log intensity, higher = more binding, comparable within an allelic series).

As for TATTATAA, the binding signal with ALX3 [1] was 8.66 upbm affinity estimate (log intensity, higher = more binding, comparable within an allelic series); with ALX3 [7] it was 8.67 upbm affinity estimate (log intensity, higher = more binding, comparable within an allelic series).

For the sequence ATATTTAA, the binding signal with ALX3 [1] is 8.67 upbm affinity estimate (log intensity, higher = more binding, comparable within an allelic series); with ALX3 [7] it was 8.84 upbm affinity estimate (log intensity, higher = more binding, comparable within an allelic series).

Consider CTTATTGC, for which the binding signal is 10.1 upbm affinity estimate (log intensity, higher = more binding, comparable within an allelic series) in the experiment with HOXD13 [9] and 10.7 upbm affinity estimate (log intensity, higher = more binding, comparable within an allelic series) with HOXD13 [10].

With ATAAATAA, the binding signal was 8.6 upbm affinity estimate (log intensity, higher = more binding, comparable within an allelic series) with ALX3 [1]; 11.1 upbm affinity estimate (log intensity, higher = more binding, comparable within an allelic series) with HOXC9; 8.76 upbm affinity estimate (log intensity, higher = more binding, comparable within an allelic series) in the experiment with ALX3 [7].

As for AGTTACAG, the binding signal is 8.16 upbm affinity estimate (log intensity, higher = more binding, comparable within an allelic series) with ALX3 [1]; 8.82 upbm affinity estimate (log intensity, higher = more binding, comparable within an allelic series) with ALX3 [2]; 8.25 upbm affinity estimate (log intensity, higher = more binding, comparable within an allelic series) with ALX3 [7].

Regarding AGATTTTA, the binding signal was 8.19 upbm affinity estimate (log intensity, higher = more binding, comparable within an allelic series) with ALX3 [1]; 9.08 upbm affinity estimate (log intensity, higher = more binding, comparable within an allelic series) in the experiment with ALX3 [2]; 8.26 upbm affinity estimate (log intensity, higher = more binding, comparable within an allelic series) with ALX3 [7].

GTTATGCA: the binding signal in the experiment with ALX3 [1] is 8.13 upbm affinity estimate (log intensity, higher = more binding, comparable within an allelic series); in the experiment with ALX3 [2], 9.19 upbm affinity estimate (log intensity, higher = more binding, comparable within an allelic series); with ALX3 [7] it was 8.22 upbm affinity estimate (log intensity, higher = more binding, comparable within an allelic series).

Consider AATCATTC, for which the binding signal with ALX3 [1] was 8.14 upbm affinity estimate (log intensity, higher = more binding, comparable within an allelic series); with ALX3 [2] it was 10 upbm affinity estimate (log intensity, higher = more binding, comparable within an allelic series); with ALX3 [7] it was 8.17 upbm affinity estimate (log intensity, higher = more binding, comparable within an allelic series).

Turning to ATTATTTA, the binding signal with ALX3 [1] is 8.54 upbm affinity estimate (log intensity, higher = more binding, comparable within an allelic series); in the experiment with ALX3 [7], 8.69 upbm affinity estimate (log intensity, higher = more binding, comparable within an allelic series).

On to ATCGCTAA, for which the binding signal was 8.25 upbm affinity estimate (log intensity, higher = more binding, comparable within an allelic series) with ALX3 [1]; 9.67 upbm affinity estimate (log intensity, higher = more binding, comparable within an allelic series) with ALX3 [2]; 8.28 upbm affinity estimate (log intensity, higher = more binding, comparable within an allelic series) with ALX3 [7].

With ACGTTAGT, the binding signal is 8.16 upbm affinity estimate (log intensity, higher = more binding, comparable within an allelic series) with ALX3 [1]; 9.39 upbm affinity estimate (log intensity, higher = more binding, comparable within an allelic series) with ALX3 [2]; 8.22 upbm affinity estimate (log intensity, higher = more binding, comparable within an allelic series) with ALX3 [7].

GGATGGCC: the binding signal with ALX3 [1] was 7.66 upbm affinity estimate (log intensity, higher = more binding, comparable within an allelic series); in the experiment with ALX3 [2], 7.74 upbm affinity estimate (log intensity, higher = more binding, comparable within an allelic series); in the experiment with ALX3 [4], 7.73 upbm affinity estimate (log intensity, higher = more binding, comparable within an allelic series); in the experiment with ALX3 [5], 7.67 upbm affinity estimate (log intensity, higher = more binding, comparable within an allelic series); with ALX3 [7], 7.67 upbm affinity estimate (log intensity, higher = more binding, comparable within an allelic series).

Turning to AGTTAATA, the binding signal is 8.54 upbm affinity estimate (log intensity, higher = more binding, comparable within an allelic series) in the experiment with ALX3 [1] and 8.65 upbm affinity estimate (log intensity, higher = more binding, comparable within an allelic series) with ALX3 [7].

As to CATTTATA, in the experiment with HOXD13 [9], the binding signal is 10.7 upbm affinity estimate (log intensity, higher = more binding, comparable within an allelic series).

As to TATATTAA, the binding signal with HOXD13 [9] is 10.7 upbm affinity estimate (log intensity, higher = more binding, comparable within an allelic series).

Consider GAATATCA, for which the binding signal in the experiment with ALX3 [1] was 8.19 upbm affinity estimate (log intensity, higher = more binding, comparable within an allelic series); with ALX3 [2] it was 8.71 upbm affinity estimate (log intensity, higher = more binding, comparable within an allelic series); with ALX3 [7], 8.23 upbm affinity estimate (log intensity, higher = more binding, comparable within an allelic series).
